This is a sample that favours compounds with a hit; in the whole collection about 0.92% have one here.
FEN1 inh: blocks human flap endonuclease 1; P39748; Recombinant FEN1 flap cleavage, fluorescence, 15 min; Potency, µM (titrated, usually from 114 µM), for inactives: at the top dose activity change, negative = inhibition, hits mostly inhibitors; 390,000 compounds, 0.35% hits; AID 588795; further: nearly all actives have a fitted effect of over 65% in size
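Read-out was taken twice, immediately and after 15 min, following addition of 50 nM substrate to 10 nM FEN1 that had sat with test compound for 15 min at room temperature. Curves came from a four-parameter Hill model.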
APE1 inh-1: blocks human APE1 abasic DNA cleavage. 350,000 compounds, 0.35% hits. recombinant APE1, TAMRA/BHQ-2 abasic DNA cleavage fluorescence. Potency, µM (doses to about 65.8 µM), without a hit: at the top dose activity change, negative = inhibition, actives largely listed as inhibitors. P27695;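 further: plate controls were vehicle for no effect and reference inhibitor for full effect; nearly all actives have a fitted effect of over 55% in size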
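Readout is kinetic fluorescence (ex 525, em 598 nm) from cleavage of 50 nM TAMRA/BHQ-2 THF abasic duplex by 0.75 nM APE1, compound added 15 min beforehand at RT.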
TDP1 inh: TDP1 (human) enzyme inhibition | AID 485290 | Q9NUW8 | 350,000 compounds, 0.28% hits | Potency, µM (series often up to 130 µM), without a hit: at the highest dose activity change, negative = inhibition, usual class: inhibitors | recombinant TDP1, AlphaScreen DNA substrate cleavage; further: nearly all actives have a fitted effect of over 40% in size
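Recombinant E. coli-expressed Tdp1 (1 nM) preincubated with compound 15 min at RT, then 5'-biotin/3'-phosphotyrosine-FITC DNA substrate (15 nM) added for 5 min. AlphaScreen beads (10 ug/ml) added, 10 min RT; tyrosine-FITC cleavage read as signal loss.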
BLM inh: inhibitors of human Bloom syndrome helicase BLM. Potency, µM (series often up to 56.1 µM), inactives show at the highest dose activity change, negative = inhibition, most hits filed as inhibitors. P54132. recombinant BLM DNA unwinding, fluorescence dequenching. 350,000 compounds, 0.2% hits;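 further: plate controls were vehicle for no effect and no enzyme for full effect; nearly all actives have a fitted effect of over 35% in size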
Target sequence (P54132 whole entry, looked up): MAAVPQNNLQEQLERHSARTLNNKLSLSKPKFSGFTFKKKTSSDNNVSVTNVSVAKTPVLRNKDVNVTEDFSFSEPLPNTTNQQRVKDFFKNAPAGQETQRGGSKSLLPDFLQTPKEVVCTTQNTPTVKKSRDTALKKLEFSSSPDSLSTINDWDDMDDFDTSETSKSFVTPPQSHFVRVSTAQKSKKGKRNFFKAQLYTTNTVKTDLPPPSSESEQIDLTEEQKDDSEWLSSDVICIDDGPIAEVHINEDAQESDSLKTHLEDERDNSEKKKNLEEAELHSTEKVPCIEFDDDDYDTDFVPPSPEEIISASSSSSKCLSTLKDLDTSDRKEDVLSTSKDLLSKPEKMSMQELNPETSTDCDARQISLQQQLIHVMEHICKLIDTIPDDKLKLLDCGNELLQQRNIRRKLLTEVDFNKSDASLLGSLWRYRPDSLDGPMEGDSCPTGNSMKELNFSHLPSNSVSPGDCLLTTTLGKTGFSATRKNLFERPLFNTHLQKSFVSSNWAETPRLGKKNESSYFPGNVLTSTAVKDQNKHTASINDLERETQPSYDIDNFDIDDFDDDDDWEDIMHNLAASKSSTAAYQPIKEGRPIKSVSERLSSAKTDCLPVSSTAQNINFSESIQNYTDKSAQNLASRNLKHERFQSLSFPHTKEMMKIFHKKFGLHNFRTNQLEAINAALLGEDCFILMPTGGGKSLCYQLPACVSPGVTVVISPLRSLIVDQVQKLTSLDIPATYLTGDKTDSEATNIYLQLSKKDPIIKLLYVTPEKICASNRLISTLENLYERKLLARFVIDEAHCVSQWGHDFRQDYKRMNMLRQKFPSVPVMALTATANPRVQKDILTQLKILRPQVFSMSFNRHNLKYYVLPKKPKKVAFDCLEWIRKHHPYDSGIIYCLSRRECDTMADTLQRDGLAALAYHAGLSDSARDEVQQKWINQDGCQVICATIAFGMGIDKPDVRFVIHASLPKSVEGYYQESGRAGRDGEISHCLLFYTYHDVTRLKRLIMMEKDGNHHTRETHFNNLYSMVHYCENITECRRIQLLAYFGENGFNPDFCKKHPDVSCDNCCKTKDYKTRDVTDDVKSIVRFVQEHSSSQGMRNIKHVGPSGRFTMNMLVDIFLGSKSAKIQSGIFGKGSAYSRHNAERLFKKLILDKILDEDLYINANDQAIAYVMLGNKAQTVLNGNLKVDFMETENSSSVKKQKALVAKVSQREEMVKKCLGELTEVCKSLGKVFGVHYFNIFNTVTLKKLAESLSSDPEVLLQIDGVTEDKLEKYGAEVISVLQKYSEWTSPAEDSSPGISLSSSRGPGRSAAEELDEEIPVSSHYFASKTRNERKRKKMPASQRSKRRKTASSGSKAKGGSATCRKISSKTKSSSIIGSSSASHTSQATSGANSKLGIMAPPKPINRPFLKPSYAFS
RECQ1 inh: inhibitors of human RECQ1 DNA helicase | P46063 | RECQ1 DNA unwinding, red fluorescence kinetic read | Potency, µM (titrated, usually from 57.3 µM), inactives show at the highest dose activity, negative = inhibition, actives largely listed as inhibitors | 240,000 compounds, 0.54% hits;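 further: plate controls were vehicle for no effect and no enzyme for full effect; nearly all actives have a fitted effect of over 30% in size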
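50 nM RECQ1T1 preincubated 15 min with compound in Tris pH 8.0 buffer with MgCl2, DTT, Tween-20 and 2.5 ug/ml poly(dI-dC); started with 200 nM TAMRA/BHQ-2 forked duplex and 2 mM ATP. Unwinding read as fluorescence (525/598 nm), two reads 2 h apart.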
APE1 dye cs: displaces fluorescent dye from DNA, flagging APE1 artifacts. shares compounds with APE1 inh-1. AID 2564. 480 compounds, 7% hits. DNA fluorescent dye displacement counterscreen, fluorescence. Potency, µM (doses to about 28.5 µM), without a hit: at the highest dose activity change, negative = inhibition, hits mostly inhibitors;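 further: loss of thiazole orange fluorescence as the dye is displaced from duplex DNA; 0% = ThO with dsDNA and no compound and -100% = ThO without dsDNA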
EndoIV counter: counter-screen for APE1 inhibitors: inhibitors of E. coli endonuclease IV; 560 compounds, 4% hits; E. coli Endo IV, fluorogenic AP-site DNA cleavage; shares compounds with APE1 inh-1; Potency, µM (doses to about 27.1 µM), for inactives: at the highest dose activity change, negative = inhibition, most hits filed as inhibitors; AID 2565;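 further: plate controls were uninhibited enzyme wells for no effect and no enzyme buffer wells for full effect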
APE1 inh-2: APE1 (human) endonuclease inhibition, confirmation; shares compounds with APE1 inh-1; purified APE1, fluorogenic abasic-site DNA cleavage; Potency, µM (highest dose often 57.1 µM), for the others: at the highest dose activity change, negative = inhibition, usual class: inhibitors; 750 compounds, 44% hits; AID 2572; further: nearly all actives have a fitted effect of over 30% in size
APE1 FP inh: compounds that displace a DNA probe from human APE1. APE1 binding to TAMRA-labelled double-stranded DNA, fluorescence polarization displacement. 480 compounds, 7% hits. Potency, µM (top dose mostly 28.5 µM), without a hit: at the highest dose activity, negative = inhibition, most hits filed as inhibitors. shares compounds with APE1 inh-1. AID 2573
Numbers without * were called inactive; i = inactive; u = inconclusive; x = no result shown; [ ] = remark or other dose. The call rests on the fitted dose curve; in most records, active means well fitted curve in the direction sought with a large enough effect; inconclusive means small, poorly fitted or top-dose-only effect, or another doubt; inactive means no such curve, though single readings can be large; an effect the other way counts as inactive or inconclusive. Unless noted, on the % scale 0 is the no-effect control and ±100 the full control effect; potency means the concentration at half of the fitted maximal effect.

SMILES | FEN1 inh | APE1 inh-1 | TDP1 inh | BLM inh | RECQ1 inh | EndoIV counter | APE1 inh-2 | others
Oc1cc(O)c2c(c1)O[C@H](c1ccc(O)c(O)c1)[C@H](O)C2 | 15% | -9% | -3%[21 µM] | -3% | -18%[25.9 µM] | 137% | -6%[24.4 µM] | APE1 dye cs=2%;APE1 FP inh=u
O=C(Nc1nccs1)c1cn(-c2ccccc2)nc1-c1ccncc1 | -22% | 7% | 79µM* | -15% | -12% | x | -17%
Clc1ccc(CCNc2nc3cc(Cl)c(Cl)cc3n3cnnc23)cc1 | -4% | x | 2% | 0% | x | x | x
Cc1ccccc1-c1ccc2ncnc(NCc3cccs3)c2c1 | x | 7.1µM* | x | -25% | u | -96%[57.1 µM] | 14µM* | APE1 dye cs=u;APE1 FP inh=46%[57.1 µM]
O=C(c1cccc([N+](=O)[O-])c1)N1CCN(c2ccc(Nc3ccccc3)nn2)CC1 | -9% | x | 5% | 0% | x | x | x
O=C1CNC(=O)/C1=C\c1ccc(O)cc1 | 2% | -3% | -1% | 1% | -11% | x | x
CCCCC[C@H](O)/C=C/[C@H]1OC(O)C[C@H](O)[C@@H]1C/C=C\CC(=O)O (some centres not stated) | x | -2% | 2% | -1% | -9% | x | x
CN1C(=O)S/C(=C/c2cccn2-c2cccc(C(=O)O)c2)C1=O | -22% | u | x | -1% | 1% | 1% | u | APE1 dye cs=u;APE1 FP inh=u
CCOC(=O)c1ccc(N2C(=O)c3[nH]nc(-c4ccccc4)c3C2c2cccs2)cc1 (configuration not stated) | -4% | x | 2% | -13% | x | x | x
COc1ccc(/C(C)=N/Nc2ccccc2Cl)c(O)c1 | 15% | u | 40µM* | -5% | -10% | x | u
C#CCN1C(=O)S/C(=C\c2ccc(-c3ccc(Cl)c(C(=O)O)c3)o2)C1=O | u | 4% | x | -7% | x | x | x
COc1ccc(C)cc1NC(=O)CSc1nc(=O)n(Cc2ccccn2)c2c1CCC2 | -8% | x | 0% | 1% | x | x | x
O=C(O)c1ccc(-n2cccc2/C=C2/NC(=O)N(c3ccccc3)C2=O)cc1 | u | 2.5µM* | x | -2% | 25µM* | -11% | 4µM* | APE1 dye cs=-3%;APE1 FP inh=13µM*
O=C(Nc1ccc(-c2ccc3nncn3n2)cc1)c1ccc(Br)o1 | 6% | -2% | 79µM* | -11% | -25% | x | -41%
CCc1ccc(S(=O)(=O)c2nnn(-c3ccc(F)cc3)c2N)cc1 | -1% | x | 5% | -3% | x | x | x
COc1cc(/C=C/c2ccc3ccccc3[n+]2C)cc(OC)c1OC | -8% | x | x | x | x | x | x
Cc1ccc2c(c1)C(c1ccccc1)N(C(=O)COc1ccc(Cl)cc1Cl)CC(=O)N2 (configuration not stated) | 2% | x | 3% | -13% | x | x | x
CCCCc1nc2c(c3c1C[C@H](C)OC3)CN(C(=O)Cc1cccc(OC)c1)CC2 | x | 30%[12.4 µM] | 5%[21 µM] | 3%[12.4 µM] | 7%[11.5 µM] | x | x
COc1ccc(C(=O)c2ccc(CC#N)s2)cc1 | -14% | 1% | 89µM* | -5% | -1% | x | -25%
COc1ccccc1CN1C(=O)c2ccncc2C1=O | 4% | -1% | 1% | 1% | -7% | x | x
CN=c1scc(-c2ccccc2F)n1/N=C/c1ccc[nH]1 | 0% | 35µM* | 5% | -7% | i | 6% | u | APE1 dye cs=17%;APE1 FP inh=-34%
COc1cc(NC(=O)Cn2nnc(-c3ccc(C(F)(F)F)cc3)n2)c(C(=O)O)cc1OC | 12% | x | 7% | -2% | x | x | x
